In PubChem BioAssay (NCATS):
Where “and” joins values, the source holds several entries; their conditions need not be identical. Equal entries are not always repeated. Inconclusive results are not listed. Calls of active or inactive are those of the source. Unless noted, the call rests on the fitted dose curve; in most records, active means well fitted curve in the direction sought with a large enough effect; inconclusive means small, poorly fitted or top-dose-only effect, or another doubt; inactive means no such curve, though single readings can be large; an effect the other way counts as inactive or inconclusive.

How the values were obtained:
[1] = AP1 Signaling Pathway (AID 357; active means well fitted curve in either direction with a large enough effect, not every such curve was filed as active;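 further: ME-180 reporter cells stimulated with EGF at its EC50 level; on the % scale 0 is the no-effect control and ±100 the full control effect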); settings: ME-180 AP-1-bla reporter, EGF-induced, beta-lactamase ratio, 5 h; at 7.69 µM (top of the series) unless noted
Method in brief: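 Cells are seeded overnight, exposed to compound titrations and an EC50 level of EGF for 5 hours at 37 °C, then loaded with CCF4 dye for 2.5 hours. Beta-lactamase activity under the AP-1 element is read as a blue/green ratio.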

[2] = target: Cytochrome P450 1A2 (Homo sapiens) (UniProt P05177); assay: p450-cyp1a2 (AID 410; calls by dose curve; further: potency means the concentration at half of the fitted maximal effect;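 on activity change, negative = inhibition: -100% = full effect of reference inhibitor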)
Cytochrome P450 1A2 (Homo sapiens), sequence (P05177 whole entry, looked up): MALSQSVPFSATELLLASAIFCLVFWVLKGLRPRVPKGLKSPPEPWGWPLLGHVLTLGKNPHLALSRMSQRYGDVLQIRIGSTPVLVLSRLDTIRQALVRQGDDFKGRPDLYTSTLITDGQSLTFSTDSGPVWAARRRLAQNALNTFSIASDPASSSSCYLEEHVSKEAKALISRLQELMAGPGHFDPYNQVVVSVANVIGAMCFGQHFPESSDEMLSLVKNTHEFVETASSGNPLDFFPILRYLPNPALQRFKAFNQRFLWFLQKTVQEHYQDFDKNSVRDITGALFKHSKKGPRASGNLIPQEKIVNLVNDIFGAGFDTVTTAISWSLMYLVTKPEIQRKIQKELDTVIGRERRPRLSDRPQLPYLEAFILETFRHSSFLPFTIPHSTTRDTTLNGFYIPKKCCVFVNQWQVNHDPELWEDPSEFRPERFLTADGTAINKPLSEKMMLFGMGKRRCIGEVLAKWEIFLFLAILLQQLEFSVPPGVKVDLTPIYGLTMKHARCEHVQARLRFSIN
Method in brief: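 Inhibition was calculated relative to 57 uM furafylline (full inhibition). The reaction used human CYP1A2 at 20nM with Luciferin-ME at its Km, 100uM, driven by an NADPH-regenerating system for 60 min at room temperature.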

[3] = target: Glucocorticoid receptor (Homo sapiens) (UniProt P04150); assay: GR-GFP Redistribution (AID 450;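 active means compounds whose dose series gives a full or clear partial fitted curve of increased nuclear translocation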; further: potency means the concentration at half of the fitted maximal effect); settings: U2OS GR-GFP nuclear translocation, laser cytometry, 2 h
Glucocorticoid receptor (Homo sapiens), sequence (P04150 whole entry, looked up, the tested form may be a part): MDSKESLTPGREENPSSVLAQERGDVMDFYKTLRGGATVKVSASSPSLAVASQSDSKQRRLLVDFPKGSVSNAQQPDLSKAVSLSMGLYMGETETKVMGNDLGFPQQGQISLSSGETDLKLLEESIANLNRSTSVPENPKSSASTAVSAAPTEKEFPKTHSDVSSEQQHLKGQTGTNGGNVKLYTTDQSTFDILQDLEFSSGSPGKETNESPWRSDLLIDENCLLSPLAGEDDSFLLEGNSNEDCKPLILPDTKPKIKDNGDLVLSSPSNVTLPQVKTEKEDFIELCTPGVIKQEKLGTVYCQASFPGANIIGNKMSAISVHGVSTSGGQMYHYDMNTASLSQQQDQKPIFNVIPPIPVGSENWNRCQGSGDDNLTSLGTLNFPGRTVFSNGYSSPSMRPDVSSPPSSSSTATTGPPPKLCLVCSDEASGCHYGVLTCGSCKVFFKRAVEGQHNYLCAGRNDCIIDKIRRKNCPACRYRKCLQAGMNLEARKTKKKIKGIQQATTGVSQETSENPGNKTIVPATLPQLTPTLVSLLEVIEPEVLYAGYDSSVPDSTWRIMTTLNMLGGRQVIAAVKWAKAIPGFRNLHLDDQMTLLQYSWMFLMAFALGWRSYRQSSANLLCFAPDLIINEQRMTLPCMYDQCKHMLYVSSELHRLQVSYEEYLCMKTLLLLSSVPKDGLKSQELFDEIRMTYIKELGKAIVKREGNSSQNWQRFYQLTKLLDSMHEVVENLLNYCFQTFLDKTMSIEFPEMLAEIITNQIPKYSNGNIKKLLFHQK

[4] = target: Glucocorticoid receptor (Homo sapiens) (UniProt P04150); assay: GR-EFC Redistribution (AID 451; calls by dose curve; further: potency means the concentration at half of the fitted maximal effect); settings: CHO-K1 GR-EFC translocation, beta-gal luminescence, 2 h
Method in brief: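 CHO-K1 cells stably expressing nuclear-localized β-gal enzyme acceptor and GR fused C-terminally to the enzyme donor fragment; ligand-driven nuclear translocation restores β-gal by complementation. Compounds titrated up to 46 uM final, 2 h at 37 °C; luminescence read.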

[5] = target: Mitogen-activated protein kinase 10 (Mus musculus) (UniProt Q61831); assay: JNK3 AlphaScreen Assay (AID 530; active means well fitted curve in either direction with a large enough effect, not every such curve was filed as active;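 further: kinase came from lysate of stimulated human HepG2 cells; signal reports phosphorylation of biotinylated GST-cJun 1-79 at Ser73 with 10 µM ATP; on the % scale 0 is the no-effect control and ±100 the full control effect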)
Method in brief: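 JNK3 came from HepG2 lysates pre-activated with IL-1beta and TNF-alpha and phosphorylated biotinylated GST-cJun (1-79) at 10 uM ATP, pH 7.6, room temperature. Compounds were titrated. AlphaScreen signal used anti-phospho-cJun (Ser73) antibody.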

[6] = target: 3',5'-cyclic-AMP phosphodiesterase 4B (Homo sapiens) (UniProt Q07343); assay: qHTS Assay for Inhibitors of PDE-IV (AID 607; active means well fitted activation curve with a large enough effect in the main read-out, with a control signal flat, not every such curve was filed as active; further: % of control where 0% means no effect)
3',5'-cyclic-AMP phosphodiesterase 4B (Homo sapiens), sequence (Q07343 whole entry, looked up): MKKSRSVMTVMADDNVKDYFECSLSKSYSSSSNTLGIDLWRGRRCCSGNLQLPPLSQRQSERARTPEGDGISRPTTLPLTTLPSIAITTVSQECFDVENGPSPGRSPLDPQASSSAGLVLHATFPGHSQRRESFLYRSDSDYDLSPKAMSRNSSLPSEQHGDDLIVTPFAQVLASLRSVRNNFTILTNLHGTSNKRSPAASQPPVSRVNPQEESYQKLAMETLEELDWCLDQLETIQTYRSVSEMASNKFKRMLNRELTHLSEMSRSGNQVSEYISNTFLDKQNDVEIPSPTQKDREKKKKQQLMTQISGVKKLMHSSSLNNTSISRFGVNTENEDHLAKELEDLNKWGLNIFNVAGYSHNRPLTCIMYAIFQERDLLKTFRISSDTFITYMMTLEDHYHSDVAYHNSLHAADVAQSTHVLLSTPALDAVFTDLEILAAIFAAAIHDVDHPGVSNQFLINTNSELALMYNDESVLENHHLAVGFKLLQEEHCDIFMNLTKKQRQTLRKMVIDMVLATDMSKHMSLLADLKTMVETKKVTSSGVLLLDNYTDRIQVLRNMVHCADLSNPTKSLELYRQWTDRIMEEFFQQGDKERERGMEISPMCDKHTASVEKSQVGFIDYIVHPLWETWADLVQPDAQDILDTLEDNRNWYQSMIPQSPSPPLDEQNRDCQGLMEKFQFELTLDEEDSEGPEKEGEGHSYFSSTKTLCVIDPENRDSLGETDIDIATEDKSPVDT
Method in brief: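 Cell-based read-out of cAMP via a modified cyclic nucleotide-gated channel and membrane potential dye (535/590 nm) in HEK293 cells expressing PDE4 endogenously. Compounds tested up to 22.9 uM final; 100 uM RO 20-1724 reference.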

[7] = target: Guanine nucleotide-binding protein G(i) subunit alpha-1 (Homo sapiens) (UniProt P63096); assay: qHTS Assay for Inhibitors of RGS12 GoLoco Motif Activity (Green Fluorophore) (AID 879);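 further: 0% = labeled peptide with Gαi1 and full inhibition = labeled peptide alone without protein; negative values mean loss of peptide binding seen as reduced polarization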
Guanine nucleotide-binding protein G(i) subunit alpha-1 (Homo sapiens), sequence (P63096 whole entry, looked up): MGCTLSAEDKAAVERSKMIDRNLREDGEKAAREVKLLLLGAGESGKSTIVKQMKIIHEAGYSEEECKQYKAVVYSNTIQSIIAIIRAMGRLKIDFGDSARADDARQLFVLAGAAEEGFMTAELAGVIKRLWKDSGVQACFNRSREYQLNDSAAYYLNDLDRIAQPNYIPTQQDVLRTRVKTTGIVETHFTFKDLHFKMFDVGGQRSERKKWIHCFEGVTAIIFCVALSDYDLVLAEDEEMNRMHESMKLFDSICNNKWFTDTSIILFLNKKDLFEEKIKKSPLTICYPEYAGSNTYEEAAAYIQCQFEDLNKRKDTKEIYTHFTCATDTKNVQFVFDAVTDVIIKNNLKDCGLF
Method in brief: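 Fluorescence polarization assay: 50 nM Gαi1 with 10 nM FITC-labeled RGS12 GoLoco peptide in 10 mM Tris pH 7.5, 150 mM NaCl, 0.1 mM GDP, 0.05% NP40, 10 min at room temperature with compound.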

[8] = target: Cytochrome P450 3A4 (Homo sapiens) (UniProt P08684); assay: qHTS Assay for Inhibitors and Substrates of Cytochrome P450 3A4 (AID 884); further: on the % scale 0 is the no-effect control and ±100 the full control effect; nearly all actives have a fitted effect of over 50% in size
Cytochrome P450 3A4 (Homo sapiens), sequence (P08684 whole entry, looked up): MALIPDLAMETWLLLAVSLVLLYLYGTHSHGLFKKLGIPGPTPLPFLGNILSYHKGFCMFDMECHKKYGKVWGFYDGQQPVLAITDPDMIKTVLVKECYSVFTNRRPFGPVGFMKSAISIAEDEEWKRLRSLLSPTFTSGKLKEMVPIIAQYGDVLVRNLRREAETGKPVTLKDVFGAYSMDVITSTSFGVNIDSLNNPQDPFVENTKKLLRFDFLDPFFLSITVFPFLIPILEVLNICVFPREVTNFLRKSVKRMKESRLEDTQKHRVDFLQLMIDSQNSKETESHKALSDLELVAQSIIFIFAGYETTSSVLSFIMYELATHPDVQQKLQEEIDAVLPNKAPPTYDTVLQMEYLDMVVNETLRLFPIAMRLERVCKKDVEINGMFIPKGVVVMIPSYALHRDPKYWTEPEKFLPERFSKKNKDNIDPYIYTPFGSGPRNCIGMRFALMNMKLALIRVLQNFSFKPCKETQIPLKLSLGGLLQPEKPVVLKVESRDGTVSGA
Method in brief: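 20 nM human CYP3A4 with 25 uM Luciferin-PPXE (at KM) in 200 mM KPO4, preincubated 10 min with compound; NADPH regeneration started a 60 min RT reaction. Luciferin detected by luminescence, normalized to 57 uM ketoconazole as full inhibition.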

[9] = qHTS Assay for Identification of Small Molecule Antagonists for NFkB Signaling Pathway (AID 895; active means well fitted inhibition curve with a large enough effect in the signal ratio, with a control signal flat, not every such curve was filed as active; the % refers to the signal ratio; further: potency means the concentration at half of the fitted maximal effect)
Method in brief: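 NFkB-bla ME-180 cervical carcinoma cells with beta-lactamase reporter under NFkB response element; compounds added, then TNF alpha at 10 pM final (EC50), 5 h at 37 C. LiveBLAzer substrate 2 h, room temperature; emission 460/530 nm at 405 nm excitation.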

[10] = target: Muscarinic acetylcholine receptor M1 (Rattus norvegicus) (UniProt P08482); assay: qHTS Assay for Antagonists of Acetylcholine Muscarinic M1 Receptor: Measurement of IP-One Response (AID 944); further: nearly all actives have a fitted effect of over 75% in size
Muscarinic acetylcholine receptor M1 (Rattus norvegicus), sequence (P08482 whole entry, looked up): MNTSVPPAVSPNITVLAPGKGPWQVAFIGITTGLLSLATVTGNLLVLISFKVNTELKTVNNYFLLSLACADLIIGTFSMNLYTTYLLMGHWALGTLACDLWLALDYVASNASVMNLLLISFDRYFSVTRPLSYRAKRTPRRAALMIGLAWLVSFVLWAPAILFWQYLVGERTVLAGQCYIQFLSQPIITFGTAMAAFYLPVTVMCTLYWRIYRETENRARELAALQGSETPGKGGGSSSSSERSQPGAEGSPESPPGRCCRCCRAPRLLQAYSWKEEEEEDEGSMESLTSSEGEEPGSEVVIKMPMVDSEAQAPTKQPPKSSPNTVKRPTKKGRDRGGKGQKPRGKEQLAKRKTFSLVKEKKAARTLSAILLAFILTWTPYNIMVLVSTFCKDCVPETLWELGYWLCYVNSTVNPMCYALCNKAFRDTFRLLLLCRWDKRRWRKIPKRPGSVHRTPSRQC
Method in brief: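 Steps: plate transfected CHO-M1 cells overnight; add test compound, 10 min; add carbachol (200 nM, EC80) in stimulation buffer with LiCl; incubate 30 min; add labelled IP1 tracer and anti-IP1 antibody in lysis buffer; read HTRF after 10 min.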

[11] = target: Pyruvate kinase (Leishmania mexicana) (UniProt Q27686); assay: qHTS Validation Assay for Inhibitors of Leishmania Mexicana Pyruvate Kinase (AID 945);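 further: 0% = DMSO only neutral control wells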
Pyruvate kinase (Leishmania mexicana), sequence (Q27686 2-499 E452W): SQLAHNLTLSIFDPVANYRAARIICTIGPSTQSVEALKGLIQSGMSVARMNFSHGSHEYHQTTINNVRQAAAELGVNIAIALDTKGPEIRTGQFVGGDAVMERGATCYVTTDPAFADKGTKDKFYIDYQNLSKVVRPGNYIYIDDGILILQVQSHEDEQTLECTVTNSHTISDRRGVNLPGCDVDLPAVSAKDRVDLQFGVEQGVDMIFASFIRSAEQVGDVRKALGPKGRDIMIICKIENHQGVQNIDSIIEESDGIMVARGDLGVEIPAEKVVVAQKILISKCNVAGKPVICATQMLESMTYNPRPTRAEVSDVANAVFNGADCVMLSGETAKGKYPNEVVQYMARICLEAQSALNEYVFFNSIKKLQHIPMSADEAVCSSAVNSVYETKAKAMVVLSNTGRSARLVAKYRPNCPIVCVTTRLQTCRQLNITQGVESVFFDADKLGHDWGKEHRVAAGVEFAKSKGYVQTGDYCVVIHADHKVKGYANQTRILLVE
Method in brief: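 Purified LmPYK (E451W mutant, 0.2 nM) was incubated 1 h at room temperature with 0.5 mM PEP and 0.1 mM ADP in 50 mM imidazole pH 7.2, 50 mM KCl, 7 mM MgCl2; ATP formed was read by PKLight luminescence, normalized to DMSO wells.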

[12] = target: Pyruvate kinase PKM (Homo sapiens) (UniProt P14618); assay: qHTS Assay for Activators of Human Muscle Pyruvate Kinase (AID 954; active means well fitted curve in the direction sought with a large enough effect, not every such curve was filed as active;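 further: 0% = uninhibited enzyme and -100% = no enzyme or full thiadiazolimine inhibition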)
Pyruvate kinase PKM (Homo sapiens), sequence (P14618 whole entry, looked up): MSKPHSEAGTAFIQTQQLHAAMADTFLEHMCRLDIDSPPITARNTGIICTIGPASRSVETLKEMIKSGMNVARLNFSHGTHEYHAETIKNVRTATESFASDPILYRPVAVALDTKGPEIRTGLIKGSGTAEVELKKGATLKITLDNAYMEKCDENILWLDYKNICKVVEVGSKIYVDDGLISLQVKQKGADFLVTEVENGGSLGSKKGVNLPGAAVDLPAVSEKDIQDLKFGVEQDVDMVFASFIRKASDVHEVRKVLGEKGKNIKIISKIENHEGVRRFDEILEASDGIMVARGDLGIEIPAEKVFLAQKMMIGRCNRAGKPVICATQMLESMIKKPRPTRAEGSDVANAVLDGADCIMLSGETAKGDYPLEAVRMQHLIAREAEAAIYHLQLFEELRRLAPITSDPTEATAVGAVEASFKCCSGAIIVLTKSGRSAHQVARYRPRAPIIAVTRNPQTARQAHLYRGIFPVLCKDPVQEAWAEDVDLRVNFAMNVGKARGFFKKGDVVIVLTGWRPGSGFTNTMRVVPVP
Method in brief: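 Human PKM2 activity is measured as ATP generation, detected by luciferase-coupled luminescence. The enzyme (0.1 nM) acts on 0.5 mM PEP and 0.1 mM ADP for 1 h at ambient temperature; data are normalized to uninhibited and full-inhibition wells.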

[13] = target: Alpha-galactosidase A (Homo sapiens) (UniProt P06280); assay: Counterscreen for Glucocerebrosidase Inhibitors: qHTS Assay for Human alpha-Galactosidase at pH 4.5 (AID 992); further: 0% is about no effect
Alpha-galactosidase A (Homo sapiens), sequence (P06280 whole entry, looked up): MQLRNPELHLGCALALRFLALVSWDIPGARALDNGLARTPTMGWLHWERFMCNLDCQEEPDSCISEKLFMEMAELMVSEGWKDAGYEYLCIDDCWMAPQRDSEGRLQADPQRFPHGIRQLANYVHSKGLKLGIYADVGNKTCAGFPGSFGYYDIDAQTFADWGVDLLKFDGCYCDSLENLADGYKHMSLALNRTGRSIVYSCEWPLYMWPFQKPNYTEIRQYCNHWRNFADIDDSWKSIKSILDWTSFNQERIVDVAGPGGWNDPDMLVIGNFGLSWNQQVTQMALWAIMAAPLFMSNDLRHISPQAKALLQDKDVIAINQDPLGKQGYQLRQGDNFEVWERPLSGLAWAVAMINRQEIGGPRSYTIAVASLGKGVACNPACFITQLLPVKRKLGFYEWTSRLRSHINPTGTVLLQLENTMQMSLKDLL
Method in brief: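 Quantitative HTS: compounds tested from 0.7 nM up to 77 uM against 2 nM enzyme with 80 uM 4-MU alpha-D-galactopyranoside. The 20 min room-temperature reaction is stopped with 1M NaOH/1M glycine, pH 10.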

[14] = target: alpha-glucosidase (Oryza sativa, rice) (UniProt Q653V4); assay: Counterscreen for Glucocerebrosidase Inhibitors: qHTS Assay for Rice alpha-Glucosidase at pH 5.0 (AID 997);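 further: 0% = full activity with enzyme and -100% = basal without enzyme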
Method in brief: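 Rice alpha-glucosidase (4 nM final) with 400 uM 4-methylumbelliferyl-alpha-D-glucopyranoside in citrate buffer pH 5.0, 20 min at room temperature, stopped at pH 10; fluorescence 365/440 nm, compounds 0.7 nM–77 uM, AC50 from Hill fits.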

[15] = NFAT Signaling Pathway (AID 444; active means well fitted curve in either direction with a large enough effect, not every such curve was filed as active;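 further: carbachol stimulus at about its EC50 of 1 µM final; on the % scale 0 is the no-effect control and ±100 the full control effect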); settings: Jurkat NFAT-bla M1, carbachol, beta-lactamase ratio, 5 h; at 7.69 µM (top of the series) unless noted
Method in brief: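 Jurkat cells carrying an NFAT-driven β-lactamase reporter and co-transfected muscarinic M1 receptor were treated with compound plus carbachol (1 uM final, an EC50 level) for 5 h at 37 °C. CCF4 loading followed for 1 h at RT; 460/530 nm ratio gave %activity.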

[16] = target: Cytochrome P450 3A4 (Homo sapiens) (UniProt P08684); assay: qHTS Assay for Activators of Cytochrome P450 3A4 (AID 885); further: nearly all actives have a fitted effect of over 65% in size
Method in brief: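 Signal was normalized against complete inhibition by 57 uM ketoconazole. The reaction used 20nM CYP3A4 with 25uM Luciferin-PPXE, 10-min compound preincubation and a 60-min NADPH-supported step at RT.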

[17] = qHTS Assay for Identification of Small Molecule Antagonists for Thrombopoietin (TPO) Signaling Pathway (AID 918); settings: TPO-dependent cell signaling reporter, antagonist mode; further: potency means the concentration at half of the fitted maximal effect; nearly all actives have a fitted effect of over 60% in size
Method in brief: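 First, Ba/F3 reporter cells expressing human TPO receptor were held overnight without IL-3. Next, compound and 26 pM TPO were added. After 24 hrs incubation at 37 C, luciferase luminescence under the Glycoprotein IIb promoter was recorded.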

[18] = Stat Signaling Pathway (AID 446; active means well fitted curve in either direction with a large enough effect, not every such curve was filed as active;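 further: ME-180 cervical cancer cells given 40 pM IL-6 alongside compound; SIE-controlled beta-lactamase reporter measured as 460/530 nm FRET emission ratio; on the % scale 0 is the no-effect control and ±100 the full control effect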); settings: ME-180 SIE beta-lactamase reporter, IL-6 stimulated, 5 h; at 7.69 µM (top of the series) unless noted
Method in brief: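 Reporter line: ME-180 cervical carcinoma, SIE-beta-lactamase. Treatment: compound with 40 pM IL-6, 5 hrs, 37 C, in low-serum OPTI-MEM with 10 mM HEPES pH 7.3. Detection: 460/530 nm fluorescence.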

[19] = qHTS Assay for Identification of Small Molecule Agonists for Thrombopoietin (TPO) Signaling Pathway (AID 917); further: on the % scale 0 is the no-effect control and ±100 the full control effect
Method in brief: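 IL-3-dependent murine pro-B Ba/F3 cells, stably transfected with human TPO receptor and GpIIb-promoter luciferase, are incubated 24 hrs at 37 C with test compound and 26 pM TPO; luciferase signal is read after 10 min at room temperature.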

[20] = target: Cytochrome P450 2C19 (Homo sapiens) (UniProt P33261); assay: qHTS Assay for Inhibitors and Substrates of Cytochrome P450 2C19 (AID 899); further: on the % scale 0 is the no-effect control and ±100 the full control effect; nearly all actives have a fitted effect of over 60% in size
Method in brief: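 In 50mM KPO4, the reaction held 5nM enzyme and KM-level (10uM) Luciferin-H EGE; it ran 60 min at 37C after NADPH regeneration and a 10 min compound preincubation. Luminescence values were scaled to 57uM ketoconazole as complete inhibition.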

[21] = target: Cytochrome P450 2C9 (Homo sapiens) (UniProt P11712); assay: qHTS Assay for Inhibitors and Substrates of Cytochrome P450 2C9 (AID 883); further: potency means the concentration at half of the fitted maximal effect; nearly all actives have a fitted effect of over 60% in size
Method in brief: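 CYP2C9 deoxyluciferin hydroxylation, 37C, 60 min with NADPH regeneration; 10nM enzyme, 100uM Luciferin-H (KM). Glo detection reagent stopped reaction; luminescence normalized to sulphaphenazole (57uM) full inhibition.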

[22] = target: Cytochrome P450 2D6 (Homo sapiens) (UniProt P10635); assay: qHTS Assay for Inhibitors and Substrates of Cytochrome P450 2D6 (AID 891); further: potency means the concentration at half of the fitted maximal effect; nearly all actives have a fitted effect of over 60% in size
Method in brief: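 Human CYP2D6 (5 nM) with 30 uM Luciferin-ME EGE (at Km) in 100 mM KPO4, compound preincubated 10 min, then NADPH regeneration system for 60 min at room temperature. Luciferin read by luminescence; normalized to 1.43 uM quinidine.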

C=CCN1CCc2c(cc(O)c(O)c2Cl)[C@H](c2ccccc2)C1
active: Potency [2] 20 µM | Potency [9] 12.6 µM
inactive: activity change, negative = inhibition [1] -17.1% [at 38 µM] | Potency [3] > 46 µM | Potency [4] > 46 µM | Potency [5] | Potency [6] | outcome [7] | Potency [8] | Potency [10] | outcome [11] | outcome [12] | outcome [13] | Potency [14]

CC[C@H](C)[C@@H]1O[C@]2(CC[C@@H]1C)C[C@H]1C[C@H](CC=C(C)[C@@H](O[C@H]3C[C@H](OC)[C@H](O[C@H]4C[C@H](OC)[C@H](O)[C@H](C)O4)[C@H](C)O3)[C@@H](C)C=CC=C3CO[C@@H]4[C@@H](O)C(C)=C[C@H](C(=O)O1)[C@@]34O)O2
active: Potency [17] 12.6 µM
inactive: activity change, negative = inhibition [1] -14% [at 38 µM] | Potency [2] | activity change, negative = inhibition [15] -10.6% [at 38 µM] | Potency [3] > 46 µM | Potency [4] > 46 µM | Potency [6] | Potency [16] | outcome [11] | outcome [12] | outcome [13] | Potency [14]

COc1cc([C@H](O)CO)ccc1O
inactive: Potency [2] | activity change, negative = inhibition [15] 2.95% [at 38 µM] | activity, negative = inhibition [18] 17.1% [at 38 µM] | Potency [3] > 46 µM | Potency [4] > 46 µM | Potency [6] | outcome [7] | Potency [16] | Potency [9] | outcome [19] | Potency [10] | outcome [11] | outcome [12] | outcome [13] | Potency [14]

CCc1cccc2c3c([nH]c12)[C@](CC)(CC(=O)O)OCC3
inactive: Potency [2] | activity change, negative = inhibition [15] -5.71% [at 38 µM] | Potency [5] | Potency [6] | Potency [20]

C[N+](C)(C)c1cc2c(nn1)Nc1ccccc1S2
inactive: activity change, negative = inhibition [1] -0.66% | activity, negative = inhibition [18] 19.9% | Potency [3] > 46 µM | Potency [4] > 9.22 µM | Potency [5] | Potency [6]
active: Potency [2] 2 µM

C/C(=N\[N+](C)(C)C)c1ccc(C)c(C)c1
inactive: activity change, negative = inhibition [1] 10% | activity change, negative = inhibition [2] -16.9% [at 2.29 µM] | activity, negative = inhibition [18] 6.61% | Potency [3] > 46 µM | Potency [4] > 9.22 µM | Potency [5] | Potency [6]

CC(C)(C)[C@@]1(O)CCN2C[C@@H]3c4ccccc4CCc4cccc(c43)[C@@H]2C1
active: Potency [21] 1.58 µM | Potency [22] 79.4 nM and 501 nM | Potency [17] 12.6 µM
inactive: activity change, negative = inhibition [1] -4.55% [at 38 µM] and 8.62% [at 38 µM] | activity change, negative = inhibition [15] -14.6% [at 38 µM] and -5.47% [at 38 µM] | activity, negative = inhibition [18] -1.04% [at 38 µM] and -27.5% [at 38 µM] | Potency [3] > 46 µM | Potency [4] > 46 µM | Potency [6] | Potency [10] | outcome [12] | outcome [13] | Potency [14]
